Measured values as given in PubChem BioAssay (NCATS).
Inconclusive results are not listed. Unless noted, calls come from the whole dose curve; as a rule, active = well fitted curve in either direction with a large enough effect (not every such curve was filed as active); inconclusive = small, poorly fitted or top-dose-only effect, or another doubt; inactive = flat fitted curve, though single readings scatter.

Assays:
[1] = AP1 Signaling Pathway (AID 357); conditions: ME-180 AP-1-bla reporter, EGF-induced, beta-lactamase ratio, 5 h; at 17.2 µM (top of the series) unless noted; note: % is set by controls: 0 for no effect and ±100 for the full control effect
Method in brief: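 AP-1-bla ME-180 cells with beta-lactamase reporter under AP-1 response element, stimulated with EC50 EGF; compounds titrated, 5 hours at 37 degrees Celsius. CCF4 read at 460/530 nm ratio; positive and negative modulators judged by AC50.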

[2] = Stat Signaling Pathway (AID 446); conditions: ME-180 SIE beta-lactamase reporter, IL-6 stimulated, 5 h; at 17.2 µM (top of the series) unless noted;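 note: ME-180 cervical cancer cells given 40 pM IL-6 alongside compound; SIE-controlled beta-lactamase reporter measured as 460/530 nm FRET emission ratio; % is set by controls: 0 for no effect and ±100 for the full control effect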
Method in brief: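 ME-180 cells carrying a SIE-driven beta-lactamase reporter are stimulated with 40 pM IL-6 for 5 h at 37C in the presence of compound. The 460/530 nm FRET substrate ratio is read after 2.5 h at RT. Data are normalised to 300 pM IL-6 and to 125 nM JAK inhibitor controls.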

[3] = molecular target: Glucocorticoid receptor (Homo sapiens) (UniProt P04150); test: GR-GFP Redistribution (AID 450;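 active = compounds whose dose series gives a full or clear partial fitted curve of increased nuclear translocation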; note: potency is the fitted concentration of half-maximal effect)
Glucocorticoid receptor (Homo sapiens), sequence (P04150 whole entry, looked up): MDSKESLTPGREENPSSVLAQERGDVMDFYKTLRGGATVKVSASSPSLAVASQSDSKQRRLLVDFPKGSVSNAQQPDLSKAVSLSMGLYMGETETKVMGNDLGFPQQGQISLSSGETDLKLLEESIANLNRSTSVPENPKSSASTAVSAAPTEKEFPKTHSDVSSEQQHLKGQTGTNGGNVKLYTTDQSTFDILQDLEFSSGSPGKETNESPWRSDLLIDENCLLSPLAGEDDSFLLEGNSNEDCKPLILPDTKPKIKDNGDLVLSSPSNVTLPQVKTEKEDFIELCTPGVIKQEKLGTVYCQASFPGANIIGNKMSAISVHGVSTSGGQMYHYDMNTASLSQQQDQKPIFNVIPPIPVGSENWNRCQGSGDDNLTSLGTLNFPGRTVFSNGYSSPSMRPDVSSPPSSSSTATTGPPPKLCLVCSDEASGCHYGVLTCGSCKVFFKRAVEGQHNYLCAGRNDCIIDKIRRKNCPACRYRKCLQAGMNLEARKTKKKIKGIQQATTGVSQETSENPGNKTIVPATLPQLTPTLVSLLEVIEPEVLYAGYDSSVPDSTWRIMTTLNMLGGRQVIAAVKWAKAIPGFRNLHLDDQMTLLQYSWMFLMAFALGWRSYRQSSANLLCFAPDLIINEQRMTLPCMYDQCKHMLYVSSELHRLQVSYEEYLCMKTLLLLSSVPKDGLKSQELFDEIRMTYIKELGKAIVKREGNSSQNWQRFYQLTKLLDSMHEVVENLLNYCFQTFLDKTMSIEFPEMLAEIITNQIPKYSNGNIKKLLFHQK

Cc1cccc(NC(=O)c2c(C)cc(=O)oc2C)n1
inactive: activity change, negative = inhibition [1] -0.882% | activity, negative = inhibition [2] 4.29% | Potency [3] > 20.6 µM

CC(C)OCCCn1c(=N)c(C(N)=S)cc2c(=O)n3ccccc3nc21
inactive: activity change, negative = inhibition [1] -4.52% | activity, negative = inhibition [2] -1.51% | Potency [3] > 20.6 µM

Cc1ccc(CNc2oc(COc3ccccc3Cl)nc2C#N)cc1
inactive: activity change, negative = inhibition [1] 39.1% | activity, negative = inhibition [2] -8.99% | Potency [3] > 20.6 µM

CCCCCCOc1ccc(C(=O)n2cnc(N)n2)cc1
inactive: activity change, negative = inhibition [1] -12.8% | activity, negative = inhibition [2] 27.4% | Potency [3] > 20.6 µM

N#Cc1c(SCC(N)=O)nsc1SCc1ccc(Cl)cc1
inactive: activity change, negative = inhibition [1] -15.5% | activity, negative = inhibition [2] -18% | Potency [3] > 20.6 µM

COC(=O)CC1=C(C(=O)OC)C(c2ccc3c(c2Cl)OCO3)C(C#N)=C(N)O1 (centres undefined)
inactive: activity change, negative = inhibition [1] 29.4% | activity, negative = inhibition [2] 14.3% | Potency [3] > 20.6 µM

COc1ccc(OC)c(NS(=O)(=O)c2ccc(N3CCCC3=O)cc2)c1
inactive: activity change, negative = inhibition [1] 18.1% | activity, negative = inhibition [2] 11.3% | Potency [3] > 20.6 µM

COc1ccc(C(=O)Nc2cccnc2)cc1C(=O)Nc1cccnc1
inactive: activity change, negative = inhibition [1] 3.61% | activity, negative = inhibition [2] -4.76% | Potency [3] > 20.6 µM

C=CCSc1nnc2n(CCc3ccccc3)c(=O)c3c4c(sc3n12)COC(C)(C)C4
inactive: activity change, negative = inhibition [1] -23.5% | activity, negative = inhibition [2] -18.1% | Potency [3] > 20.6 µM

CC1(C)Cc2c(C#N)c(OCC(=O)c3ccccc3)nc(-c3ccoc3)c2CO1
inactive: activity change, negative = inhibition [1] 20.6% | activity, negative = inhibition [2] 12.9% | Potency [3] > 20.6 µM

CC(C)OC(=O)c1nn2c(C(F)(F)F)cc(-c3ccc(Br)o3)nc2c1Br
inactive: activity change, negative = inhibition [1] -6.76% | activity, negative = inhibition [2] 8.51% | Potency [3] > 20.6 µM

CCCCCCn1cc(C(=O)O)c(=O)c2ccccc21
inactive: activity change, negative = inhibition [1] -9% | activity, negative = inhibition [2] 8.19% | Potency [3] > 20.6 µM

C1CCCN(CCCCN2CCCCCC2)CC1
inactive: activity change, negative = inhibition [1] 3.84% | activity, negative = inhibition [2] 16% | Potency [3] > 20.6 µM

COc1ccc(CCNc2oc(COc3ccccc3)nc2C#N)cc1
inactive: activity change, negative = inhibition [1] -23% | activity, negative = inhibition [2] -23.3% | Potency [3] > 20.6 µM

CCc1nc(NC2CCCCC2)c(C#N)c2c1COC(C)(C)C2
inactive: activity change, negative = inhibition [1] 7.15% | activity, negative = inhibition [2] 7.37% | Potency [3] > 20.6 µM

CCOC(=O)c1c(NC(=O)CCN2CCOCC2)sc2c1CC(C)(C)OC2
inactive: activity change, negative = inhibition [1] -21.7% | activity, negative = inhibition [2] -5.77% | Potency [3] > 20.6 µM

CCc1nnc(NC(=O)CSc2nc(C)c3c(c2C#N)CCCC3)s1
inactive: activity change, negative = inhibition [1] -12.7% | activity, negative = inhibition [2] -23.4% | Potency [3] > 20.6 µM

CCn1cc(C(=O)NCCCN(C)C)c(=O)c2cc(F)c(N3CCN(C)CC3)cc21
inactive: activity change, negative = inhibition [1] -0.851% | activity, negative = inhibition [2] 3.71% | Potency [3] > 20.6 µM

Cc1nc(N2CCN(Cc3ccccc3)CC2)c(C#N)c2c1COC(C)(C)C2
inactive: activity change, negative = inhibition [1] -29.1% | activity, negative = inhibition [2] -15.6% | Potency [3] > 20.6 µM

C(=N\n1cnnc1)/c1ccccn1
inactive: activity change, negative = inhibition [1] 1.5% | activity, negative = inhibition [2] 7.02% | Potency [3] > 20.6 µM

O=c1c2c3c(sc2n2cnnc2n1Cc1ccccc1)CN(Cc1ccccc1)CC3
inactive: activity change, negative = inhibition [1] 0.127% | activity, negative = inhibition [2] -0.303% | Potency [3] > 20.6 µM

Cc1ccsc1C1NC(=O)c2c(sc3c2CCCC3)N1 (centres undefined)
inactive: activity change, negative = inhibition [1] -25.1% | activity, negative = inhibition [2] -6.73% | Potency [3] > 20.6 µM

OCCNc1nc(-c2ccccc2)c2ccccc2n1
inactive: activity change, negative = inhibition [1] -11.6% | activity, negative = inhibition [2] -4.38% | Potency [3] > 20.6 µM

CCCc1cc(Nc2c(C)n(C)n(-c3ccccc3)c2=O)n2c(nc3ccccc32)c1C#N
inactive: activity change, negative = inhibition [1] -3.24% | activity, negative = inhibition [2] 0.163% | Potency [3] > 20.6 µM

CNC(=O)CC(C(=O)O)c1ccc(OC(C)C)cc1 (centres undefined)
inactive: activity change, negative = inhibition [1] 5.59% | activity, negative = inhibition [2] 5.76% | Potency [3] > 20.6 µM

N#Cc1nc(COc2ccc(Cl)cc2)oc1N1CCN(Cc2ccccc2)CC1
inactive: activity change, negative = inhibition [1] -16.3% | activity, negative = inhibition [2] 4.41% | Potency [3] > 20.6 µM

CCc1c(C)c2cc(Cl)c(O)c(CN3CCCCC3)c2oc1=O
inactive: activity change, negative = inhibition [1] 3.67% | activity, negative = inhibition [2] 11.7% | Potency [3] > 20.6 µM

CCN(CC)CCCn1c(C)cc2c(c1=O)C(c1ccccc1)C(C#N)=C(N)O2 (centres undefined)
inactive: activity change, negative = inhibition [1] 1.7% | activity, negative = inhibition [2] 2.65% | Potency [3] > 20.6 µM

Clc1ccc(-n2ncc3c(NCc4cccs4)ncnc32)cc1
inactive: activity change, negative = inhibition [1] 13.8% | activity, negative = inhibition [2] -14.7% | Potency [3] > 20.6 µM

Cn1c(OCc2ccco2)nc2c1c(=O)n(Cc1ccc(Cl)c(Cl)c1)c(=O)n2C
inactive: activity change, negative = inhibition [1] -3.54% | activity, negative = inhibition [2] 0.615% | Potency [3] > 20.6 µM

Cc1cc(C)n(C2CCCCC2OC(=O)c2ccccc2)n1 (centres undefined)
inactive: activity change, negative = inhibition [1] 7.47% | activity, negative = inhibition [2] 3.83% | Potency [3] > 20.6 µM

CN(CCOC(=O)c1cccc(Br)c1)C(C)(C)C
inactive: activity change, negative = inhibition [1] 9.82% | activity, negative = inhibition [2] 7.11% | Potency [3] > 20.6 µM

Cc1nnc(C)n1/N=C/c1cc(Br)cc(Br)c1O
inactive: activity change, negative = inhibition [1] -5.92% | activity, negative = inhibition [2] -19.2% | Potency [3] > 20.6 µM

CC(C)CSc1nc(N2CCOCC2)c2c(c1C#N)CC(C)(C)SC2
inactive: activity change, negative = inhibition [1] -7.32% | activity, negative = inhibition [2] 2.55% | Potency [3] > 20.6 µM

Cn1c(=O)c2c3c(sc2n2c(SCc4ccccc4)nnc12)CCCC3
inactive: activity change, negative = inhibition [1] -6.83% | activity, negative = inhibition [2] -27.8% | Potency [3] > 20.6 µM

CCN(CC)Cc1cc(C(C)=O)ccc1OCC(C)C
inactive: activity change, negative = inhibition [1] 23.1% | activity, negative = inhibition [2] 13.1% | Potency [3] > 20.6 µM

CCOC(=O)N1CC=C2C(C#N)=C(N)C(C#N)(C#N)[C@H](c3cccs3)[C@H]2C1
inactive: activity change, negative = inhibition [1] 6.03% | activity, negative = inhibition [2] -16% | Potency [3] > 20.6 µM

CCCCc1nc(NCC2CCCO2)c(C#N)c2c1COC(C)(C)C2 (centres undefined)
inactive: activity change, negative = inhibition [1] -26.3% | activity, negative = inhibition [2] 1.02% | Potency [3] > 20.6 µM

O=C(NCc1cccnc1)/C(=N\O)c1ccccc1
inactive: activity change, negative = inhibition [1] -8.53% | activity, negative = inhibition [2] 0.749% | Potency [3] > 20.6 µM

Cc1ccc(SCc2c(C#N)c3ccccc3n2C)cc1
inactive: activity change, negative = inhibition [1] -29.6% | activity, negative = inhibition [2] -15.3% | Potency [3] > 20.6 µM

CC1(C)Cc2c(c(N3CCOCC3)nc3sc(C#N)c(N)c23)CS1
inactive: activity change, negative = inhibition [1] 11.7% | activity, negative = inhibition [2] -14.4% | Potency [3] > 20.6 µM

CCCc1nc(NC2CCCCC2)c(C#N)c2c1COC(C)(C)C2
inactive: activity change, negative = inhibition [1] 16.4% | activity, negative = inhibition [2] 25.5% | Potency [3] > 20.6 µM

CC(C)OC(=O)C(C#N)c1nc2ccccc2nc1N1CCN(Cc2ccc3c(c2)OCO3)CC1 (centres undefined)
inactive: activity change, negative = inhibition [1] -10.5% | activity, negative = inhibition [2] -12.7% | Potency [3] > 20.6 µM

Cc1nn(C)cc1/C=N/n1nnnc1N
inactive: activity change, negative = inhibition [1] 0.525% | activity, negative = inhibition [2] -1.52% | Potency [3] > 20.6 µM

CCCCOC(=O)C(C)c1c(C)[nH]c(=S)[nH]c1=O (centres undefined)
inactive: activity change, negative = inhibition [1] 7.17% | activity, negative = inhibition [2] -3.5% | Potency [3] > 20.6 µM

CCOC(=O)C1=C(CSc2nc3c(cc2C#N)CCC3)OC(N)=C(C#N)C1c1ccccc1 (centres undefined)
inactive: activity change, negative = inhibition [1] 0.107% | activity, negative = inhibition [2] -16.4% | Potency [3] > 20.6 µM

COc1ccc(Cn2c(=O)c3c(nc(NCCO)n3C)n(C)c2=O)cc1
inactive: activity change, negative = inhibition [1] 1.13% | activity, negative = inhibition [2] -24.4% | Potency [3] > 20.6 µM

COC(=O)c1cc(=O)n2c(-c3ccc(OC)cc3)csc2n1
inactive: activity change, negative = inhibition [1] -2.63% | activity, negative = inhibition [2] 5.85% | Potency [3] > 20.6 µM

CC1(C)Cc2c(c(N3CCCCC3)[nH]c(=S)c2C#N)CS1
inactive: activity change, negative = inhibition [1] 3.57% | activity, negative = inhibition [2] -3.22% | Potency [3] > 20.6 µM

CCOC(=O)C1=C(CSc2nc(-c3ccncc3)ccc2C#N)OC(N)=C(C#N)C1c1cccnc1 (centres undefined)
inactive: activity change, negative = inhibition [1] 20.1% | activity, negative = inhibition [2] -14.4% | Potency [3] > 20.6 µM

Nc1ccc2c(c1)N1CCN=C1S2
inactive: activity change, negative = inhibition [1] -0.461% | activity, negative = inhibition [2] 8.4% | Potency [3] > 20.6 µM

C[C@]12CC[C@@H]3c4ccc(O)cc4C(=O)C[C@H]3[C@@H]1CC[C@@H]2O
inactive: activity change, negative = inhibition [1] 0.317% | activity, negative = inhibition [2] -2.37% | Potency [3] > 20.6 µM

CCCc1cc(C(=O)Cc2ccc(F)cc2)c(O)cc1O
inactive: activity change, negative = inhibition [1] -28% | activity, negative = inhibition [2] -25.5% | Potency [3] > 20.6 µM

CC1(C)Cc2nc(NCCCO)c(C#N)cc2CO1
inactive: activity change, negative = inhibition [1] -6.96% | activity, negative = inhibition [2] 7.31% | Potency [3] > 20.6 µM

CCO/C(C)=N/n1c2nc3ccccc3nc2c2c(=O)n(Cc3ccccc3Cl)c(C)nc21
inactive: activity change, negative = inhibition [1] -30% | activity, negative = inhibition [2] -8.13% | Potency [3] > 20.6 µM

CN(CC(O)COc1ccc(OCC(O)CN(C)C2CCCCC2)cc1)C1CCCCC1 (centres undefined)
inactive: activity change, negative = inhibition [1] 11.3% | activity, negative = inhibition [2] 12.2% | Potency [3] > 20.6 µM

CC(C)c1nc(NCC2CCCO2)c(C#N)c2c1COC(C)(C)C2 (centres undefined)
inactive: activity change, negative = inhibition [1] -26.1% | activity, negative = inhibition [2] -3.72% | Potency [3] > 20.6 µM

CC1CN(C2CCN(C(=O)c3ccccc3Cl)CC2)CC(C)O1 (centres undefined)
inactive: activity change, negative = inhibition [1] 6.4% | activity, negative = inhibition [2] 1.52% | Potency [3] > 20.6 µM
